Only some compounds are listed: those with a hit (about 0.9% of all), similar ones and a draw of the others.
CDC25B-CDK2 inh = human CDC25B-CDK2/CyclinA binding inhibition; P30305+P24941; HTRF CDC25B-CDK2/CyclinA binding, anti-His/anti-Flag; stronger effect = higher value; z-score (concentration not given with the values); 0.72% of 94,000 active; AID 1259370; in the data active = z-score above about 3.2
HIV TAR-Tat = HIV-1 TAR-Tat binding disruption. z-score (no concentration beside the values). HIV-1 TAR RNA, Tat peptide displacement FRET; stronger effect = higher value. 0.6% of 100,000 active. AID 1259389; active = z-score of 3 or more in at least 2 runs
Starred values were filed as active, the others as inactive.

For CCc1nn(CC(=O)N2CCc3ccccc32)c(=O)c2cc3sccc3n12 the results were CDC25B-CDK2 inh -3.3 and HIV TAR-Tat 0.56.
Screening CC(C)CCNC(=O)c1ccc2c(=O)[nH]c3c(C(=O)NC4CCCC4)sc(=S)n3c2c1 returned HIV TAR-Tat 8*.
Screening Cc1ccc(C)c(N2CCN(Cc3nnc(-c4cccc(Br)c4)o3)CC2)c1 returned CDC25B-CDK2 inh -1.8 and HIV TAR-Tat 0.76.
`CC(=O)N1N=C(CSc2nnc(-c3ccccc3)n2-c2ccccc2)OC1c1ccc(C)o1` (stereo not given) gave HIV TAR-Tat 0.39.
CCN(C(=O)c1ccc2c(c1)OCO2)c1nc(-c2ccc(C)cc2)cs1 was read as CDC25B-CDK2 inh -2.2 and HIV TAR-Tat 2.7.
Screening O=c1[nH]c2c(oc3ccccc32)c(=O)n1-c1ccc(F)c(Cl)c1 returned CDC25B-CDK2 inh 0.16 and HIV TAR-Tat -1.
For O=C(N[C@@H](Cc1ccccc1)C(=O)CCl)OCc1ccccc1 the results were CDC25B-CDK2 inh -2.2 and HIV TAR-Tat 0.24.
For CC(C)Nc1nc2c(S(=O)(=O)c3ccccc3)nnn2c2ccccc12 the results were CDC25B-CDK2 inh -1.1 and HIV TAR-Tat 1.3.
Screening O=C1CCCN1c1ccc(S(=O)(=O)NCC2CCCO2)cc1 (stereo not given) returned HIV TAR-Tat -0.62.
For Cc1n[nH]c(C)c1CCc1nc(-c2ccc(Cl)cc2)no1 the results were CDC25B-CDK2 inh -1.8 and HIV TAR-Tat 2.1.
For Cc1ccc(S(=O)(=O)c2nnn(-c3cc(F)ccc3F)c2C)cc1 the results were CDC25B-CDK2 inh -1.7 and HIV TAR-Tat 2.2.
`Cc1c(C(=O)O)sc2ncnc(Nc3ccc(F)cc3)c12` gave HIV TAR-Tat 25*.
`CCC(=O)Nc1ccc2nc(SCC(N)=O)sc2c1` gave CDC25B-CDK2 inh -1.7 and HIV TAR-Tat -0.15.
O=C1c2ccccc2-c2onc3c(N4CCN(CCO)CC4)cc(NCc4ccco4)c1c23 was read as CDC25B-CDK2 inh 0.21 and HIV TAR-Tat -5.5.
For CC1=Nc2cc(C(=O)NC(C)C)ccc2Sc2ccccc21 the results were CDC25B-CDK2 inh -2.1 and HIV TAR-Tat 0.22.
`Cc1ccc(CS(=O)(=O)c2ncc(Cl)c(C(=O)Nc3nnc(C(C)C)s3)n2)cc1` gave CDC25B-CDK2 inh 5.5* and HIV TAR-Tat 0.97.
O=C(NCc1ccc(F)cc1)N1CCCC1c1cccs1 (stereo not given) was read as CDC25B-CDK2 inh -2.5 and HIV TAR-Tat -0.38.
For O=C(CSc1n[nH]c(-c2ccncc2)n1)c1c[nH]c2ccccc12 the results were CDC25B-CDK2 inh 6.8* and HIV TAR-Tat -0.52.
For CN1CCc2c(sc(N)c2C#N)C1 the results were HIV TAR-Tat -0.14.
COc1cc(Br)c(CC2c3cc(OC)c(OC)cc3CCN2C)cc1OC (stereo not given) was read as HIV TAR-Tat 0.98.
Screening CN(CC(=O)N1CCc2ccccc21)S(=O)(=O)c1cc2c(cc1Cl)NC(=O)CO2 returned HIV TAR-Tat -0.77.
Screening Cc1cc(C)n2c(n1)nc1ccccc12 returned CDC25B-CDK2 inh -2.1.
Screening CCN(CC)c1ccc(C2CC(=O)C3=C(C2)Nc2ccccc2NC3c2ccco2)cc1 (stereo not given) returned CDC25B-CDK2 inh 1.2 and HIV TAR-Tat 25*.
`O=C(COC(=O)c1ccco1)c1ccc(Cl)cc1` gave CDC25B-CDK2 inh -0.66.
Screening OCCCNC(=S)Nc1ccc2nc(-c3ccccc3)c(-c3ccccc3)nc2c1 returned CDC25B-CDK2 inh 5.9*.
`CN(C)S(=O)(=O)c1ccc2nc(NC(=O)C3COc4ccccc4O3)sc2c1` (stereo not given) gave HIV TAR-Tat 0.31.
Screening CCNc1cc(N2CCCC(C)C2)c2noc3c2c1C(=O)c1ccccc1-3 (stereo not given) returned CDC25B-CDK2 inh -0.57 and HIV TAR-Tat 4.5*.
Screening O=C(COc1ccc(Br)cc1)Nc1ccc(-n2cnnn2)cc1 returned CDC25B-CDK2 inh -0.52 and HIV TAR-Tat 2.1.
Cc1cccn2c(=O)c(C(=O)NC(C)C)c(O)nc12 was read as CDC25B-CDK2 inh -0.02 and HIV TAR-Tat 0.28.
For Cn1cnc2cc(Nc3nnc(-c4ccc(Cl)cc4)c4ccccc34)ccc21 the results were CDC25B-CDK2 inh -0.73.
`COc1ccc2c(c1)OCC(Cc1ccc(OC)c(OC)c1)C2=O` (stereo not given) gave HIV TAR-Tat 14*.
`O=C(O)c1ccc2nc(-c3cccc(-c4nc5ccc(C(=O)O)cc5[nH]4)c3)[nH]c2c1` gave CDC25B-CDK2 inh 7.3*.

Screening results (PubChem BioAssay)
